# Assay results reported in ChEMBL document CHEMBL1961873, “Compounds: GSK PKIS; Assays: Nanosyn kinase panel” (2012).
# Legend:
# [1] = target: RAC-alpha serine/threonine-protein kinase (Homo sapiens) (UniProt P31749); conditions: at 0.1 µM
# [2] = target: RAC-alpha serine/threonine-protein kinase (Homo sapiens) (UniProt P31749); conditions: at 1 µM
# [3] = target: RAC-beta serine/threonine-protein kinase (Homo sapiens) (UniProt P31751); conditions: at 0.1 µM
# [4] = target: RAC-beta serine/threonine-protein kinase (Homo sapiens) (UniProt P31751); conditions: at 1 µM
# [5] = target: RAC-gamma serine/threonine-protein kinase (Homo sapiens) (UniProt Q9Y243); conditions: at 0.1 µM
# [6] = target: RAC-gamma serine/threonine-protein kinase (Homo sapiens) (UniProt Q9Y243); conditions: at 1 µM
# [7] = target: G protein-coupled receptor kinase 6 (Homo sapiens) (UniProt P43250); conditions: at 0.1 µM
# [8] = target: G protein-coupled receptor kinase 6 (Homo sapiens) (UniProt P43250); conditions: at 1 µM
# [9] = target: T1, Rhodopsin kinase GRK7 (Homo sapiens) (UniProt Q8WTQ7); conditions: at 0.1 µM
# T1 sequence (whole entry): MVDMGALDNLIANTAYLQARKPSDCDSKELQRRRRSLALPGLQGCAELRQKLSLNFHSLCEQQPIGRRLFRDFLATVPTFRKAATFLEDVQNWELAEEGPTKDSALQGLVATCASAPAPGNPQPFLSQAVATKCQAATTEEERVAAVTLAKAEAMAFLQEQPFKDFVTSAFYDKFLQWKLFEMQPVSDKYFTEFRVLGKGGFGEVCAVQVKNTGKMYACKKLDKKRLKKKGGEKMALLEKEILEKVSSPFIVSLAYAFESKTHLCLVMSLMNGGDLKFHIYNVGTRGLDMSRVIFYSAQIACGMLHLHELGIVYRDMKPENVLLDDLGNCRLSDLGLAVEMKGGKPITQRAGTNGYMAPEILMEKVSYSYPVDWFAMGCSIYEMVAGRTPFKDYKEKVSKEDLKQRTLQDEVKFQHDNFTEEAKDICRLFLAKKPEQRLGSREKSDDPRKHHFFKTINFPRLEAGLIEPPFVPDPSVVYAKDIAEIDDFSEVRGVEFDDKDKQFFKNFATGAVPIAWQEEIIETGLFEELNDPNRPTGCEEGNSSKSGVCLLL
# [10] = target: T1, Rhodopsin kinase GRK7 (Homo sapiens); conditions: at 1 µM
# [11] = target: Serine/threonine-protein kinase MRCK alpha (Homo sapiens) (UniProt Q5VT25); conditions: at 0.1 µM
# [12] = target: Serine/threonine-protein kinase MRCK alpha (Homo sapiens) (UniProt Q5VT25); conditions: at 1 µM
# [13] = target: Serine/threonine-protein kinase MRCK beta (Homo sapiens) (UniProt Q9Y5S2); conditions: at 0.1 µM
# [14] = target: Serine/threonine-protein kinase MRCK beta (Homo sapiens) (UniProt Q9Y5S2); conditions: at 1 µM
# [15] = target: Ribosomal protein S6 kinase alpha-5 (Homo sapiens) (UniProt O75582); conditions: at 0.1 µM
# [16] = target: Ribosomal protein S6 kinase alpha-5 (Homo sapiens) (UniProt O75582); conditions: at 1 µM
# [17] = target: Ribosomal protein S6 kinase alpha-4 (Homo sapiens) (UniProt O75676); conditions: at 0.1 µM
# [18] = target: Ribosomal protein S6 kinase alpha-4 (Homo sapiens) (UniProt O75676); conditions: at 1 µM
# [19] = target: Ribosomal protein S6 kinase beta-1 (Homo sapiens) (UniProt P23443); conditions: at 0.1 µM
# [20] = target: Ribosomal protein S6 kinase beta-1 (Homo sapiens) (UniProt P23443); conditions: at 1 µM
# Sequence of RAC-alpha serine/threonine-protein kinase (Homo sapiens) (P31749 whole entry): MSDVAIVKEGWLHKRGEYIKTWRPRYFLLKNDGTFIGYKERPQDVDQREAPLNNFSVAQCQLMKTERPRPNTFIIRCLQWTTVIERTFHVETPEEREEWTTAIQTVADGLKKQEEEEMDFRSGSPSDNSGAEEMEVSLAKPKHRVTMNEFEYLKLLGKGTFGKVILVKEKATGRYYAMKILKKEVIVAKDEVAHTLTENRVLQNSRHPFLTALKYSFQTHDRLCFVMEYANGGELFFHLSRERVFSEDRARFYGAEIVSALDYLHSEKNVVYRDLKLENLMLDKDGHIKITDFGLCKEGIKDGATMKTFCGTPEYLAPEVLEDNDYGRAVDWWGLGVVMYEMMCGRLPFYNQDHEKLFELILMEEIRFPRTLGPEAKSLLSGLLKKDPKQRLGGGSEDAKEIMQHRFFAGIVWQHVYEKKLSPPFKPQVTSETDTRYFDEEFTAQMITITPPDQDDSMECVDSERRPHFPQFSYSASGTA
# Sequence of Ribosomal protein S6 kinase beta-1 (Homo sapiens) (P23443 whole entry, looked up): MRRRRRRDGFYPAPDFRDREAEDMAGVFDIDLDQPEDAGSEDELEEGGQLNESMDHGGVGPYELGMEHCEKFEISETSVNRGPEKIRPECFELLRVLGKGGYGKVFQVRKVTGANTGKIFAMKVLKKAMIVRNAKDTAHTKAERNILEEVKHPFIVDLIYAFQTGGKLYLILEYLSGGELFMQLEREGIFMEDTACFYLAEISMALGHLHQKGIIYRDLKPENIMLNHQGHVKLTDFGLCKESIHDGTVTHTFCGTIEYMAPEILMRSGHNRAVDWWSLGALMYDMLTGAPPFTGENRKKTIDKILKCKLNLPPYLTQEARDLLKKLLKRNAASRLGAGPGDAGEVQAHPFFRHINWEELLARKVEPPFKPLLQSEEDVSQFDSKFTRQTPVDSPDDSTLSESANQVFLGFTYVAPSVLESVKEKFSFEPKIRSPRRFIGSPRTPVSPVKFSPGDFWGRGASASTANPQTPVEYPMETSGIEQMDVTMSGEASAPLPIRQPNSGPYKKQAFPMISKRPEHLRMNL
# Sequence of RAC-gamma serine/threonine-protein kinase (Homo sapiens) (Q9Y243 whole entry): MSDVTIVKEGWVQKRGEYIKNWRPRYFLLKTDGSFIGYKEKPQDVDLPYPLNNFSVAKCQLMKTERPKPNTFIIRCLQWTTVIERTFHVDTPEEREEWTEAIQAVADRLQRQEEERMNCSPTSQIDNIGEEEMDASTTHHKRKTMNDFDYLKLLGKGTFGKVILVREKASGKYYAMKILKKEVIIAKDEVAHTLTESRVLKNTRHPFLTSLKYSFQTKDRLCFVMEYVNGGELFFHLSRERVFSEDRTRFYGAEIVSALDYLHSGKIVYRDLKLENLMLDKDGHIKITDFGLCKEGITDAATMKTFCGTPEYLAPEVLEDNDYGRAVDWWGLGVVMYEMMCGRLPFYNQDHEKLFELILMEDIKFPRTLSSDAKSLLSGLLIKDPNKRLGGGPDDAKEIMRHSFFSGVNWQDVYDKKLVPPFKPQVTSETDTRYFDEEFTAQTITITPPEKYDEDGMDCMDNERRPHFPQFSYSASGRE
# Sequence of G protein-coupled receptor kinase 6 (Homo sapiens) (P43250 whole entry, looked up): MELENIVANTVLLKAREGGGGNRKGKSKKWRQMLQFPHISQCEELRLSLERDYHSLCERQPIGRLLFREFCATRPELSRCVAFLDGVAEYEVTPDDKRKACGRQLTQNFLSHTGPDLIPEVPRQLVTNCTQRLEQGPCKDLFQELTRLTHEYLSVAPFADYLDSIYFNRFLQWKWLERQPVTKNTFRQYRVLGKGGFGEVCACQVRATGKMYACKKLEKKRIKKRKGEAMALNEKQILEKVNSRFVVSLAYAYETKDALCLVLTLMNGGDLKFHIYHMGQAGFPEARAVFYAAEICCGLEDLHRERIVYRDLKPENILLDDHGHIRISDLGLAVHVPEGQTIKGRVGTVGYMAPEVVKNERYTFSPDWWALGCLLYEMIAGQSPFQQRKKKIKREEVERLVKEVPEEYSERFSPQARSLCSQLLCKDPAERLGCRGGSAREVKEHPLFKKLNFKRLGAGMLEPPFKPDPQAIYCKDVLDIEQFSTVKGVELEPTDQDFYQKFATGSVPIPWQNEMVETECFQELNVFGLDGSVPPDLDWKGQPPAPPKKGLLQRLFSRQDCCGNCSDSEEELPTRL
# Sequence of Serine/threonine-protein kinase MRCK beta (Homo sapiens) (Q9Y5S2 whole entry): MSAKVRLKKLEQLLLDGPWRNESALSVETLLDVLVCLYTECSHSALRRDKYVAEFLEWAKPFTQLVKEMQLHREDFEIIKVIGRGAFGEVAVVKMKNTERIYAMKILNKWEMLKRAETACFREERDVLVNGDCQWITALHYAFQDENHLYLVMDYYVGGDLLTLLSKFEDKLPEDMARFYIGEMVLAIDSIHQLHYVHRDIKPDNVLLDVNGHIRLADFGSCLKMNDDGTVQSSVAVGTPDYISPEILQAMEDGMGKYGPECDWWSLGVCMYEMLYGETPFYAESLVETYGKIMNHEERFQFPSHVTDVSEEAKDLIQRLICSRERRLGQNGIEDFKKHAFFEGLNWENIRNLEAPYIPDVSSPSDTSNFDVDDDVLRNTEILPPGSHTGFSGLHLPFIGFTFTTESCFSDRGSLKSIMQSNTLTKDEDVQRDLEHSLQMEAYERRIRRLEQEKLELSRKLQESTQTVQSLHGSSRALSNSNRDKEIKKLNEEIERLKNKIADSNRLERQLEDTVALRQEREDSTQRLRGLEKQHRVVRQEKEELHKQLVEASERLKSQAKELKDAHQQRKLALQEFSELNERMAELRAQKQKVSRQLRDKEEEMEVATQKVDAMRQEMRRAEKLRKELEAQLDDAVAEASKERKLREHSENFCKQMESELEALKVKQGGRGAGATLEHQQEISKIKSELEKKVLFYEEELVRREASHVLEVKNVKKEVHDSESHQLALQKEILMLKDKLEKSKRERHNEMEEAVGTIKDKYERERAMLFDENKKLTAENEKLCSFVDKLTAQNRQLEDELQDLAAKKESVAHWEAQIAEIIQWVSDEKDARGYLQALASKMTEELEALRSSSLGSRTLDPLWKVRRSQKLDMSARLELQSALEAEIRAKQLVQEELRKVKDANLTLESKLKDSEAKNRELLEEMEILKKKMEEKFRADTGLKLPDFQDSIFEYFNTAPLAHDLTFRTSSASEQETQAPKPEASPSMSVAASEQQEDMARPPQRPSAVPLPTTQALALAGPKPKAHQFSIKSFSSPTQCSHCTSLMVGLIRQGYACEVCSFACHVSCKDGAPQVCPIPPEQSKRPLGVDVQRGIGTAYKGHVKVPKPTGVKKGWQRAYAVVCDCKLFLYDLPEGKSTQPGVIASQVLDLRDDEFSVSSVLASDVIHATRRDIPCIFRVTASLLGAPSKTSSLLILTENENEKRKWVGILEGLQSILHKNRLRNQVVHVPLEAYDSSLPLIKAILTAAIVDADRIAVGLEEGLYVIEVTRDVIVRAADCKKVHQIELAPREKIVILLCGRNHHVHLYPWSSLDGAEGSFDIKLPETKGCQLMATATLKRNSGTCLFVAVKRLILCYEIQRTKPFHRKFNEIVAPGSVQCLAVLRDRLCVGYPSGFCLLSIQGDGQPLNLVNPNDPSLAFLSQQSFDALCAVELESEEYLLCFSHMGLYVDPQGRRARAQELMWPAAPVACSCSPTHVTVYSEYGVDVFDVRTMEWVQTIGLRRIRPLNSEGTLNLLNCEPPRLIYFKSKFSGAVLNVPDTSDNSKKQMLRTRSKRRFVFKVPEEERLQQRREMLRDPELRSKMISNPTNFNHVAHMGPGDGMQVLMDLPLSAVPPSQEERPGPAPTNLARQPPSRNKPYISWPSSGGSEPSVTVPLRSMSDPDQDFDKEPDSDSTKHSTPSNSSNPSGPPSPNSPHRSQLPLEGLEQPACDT
# Sequence of Ribosomal protein S6 kinase alpha-4 (Homo sapiens) (O75676 whole entry, looked up): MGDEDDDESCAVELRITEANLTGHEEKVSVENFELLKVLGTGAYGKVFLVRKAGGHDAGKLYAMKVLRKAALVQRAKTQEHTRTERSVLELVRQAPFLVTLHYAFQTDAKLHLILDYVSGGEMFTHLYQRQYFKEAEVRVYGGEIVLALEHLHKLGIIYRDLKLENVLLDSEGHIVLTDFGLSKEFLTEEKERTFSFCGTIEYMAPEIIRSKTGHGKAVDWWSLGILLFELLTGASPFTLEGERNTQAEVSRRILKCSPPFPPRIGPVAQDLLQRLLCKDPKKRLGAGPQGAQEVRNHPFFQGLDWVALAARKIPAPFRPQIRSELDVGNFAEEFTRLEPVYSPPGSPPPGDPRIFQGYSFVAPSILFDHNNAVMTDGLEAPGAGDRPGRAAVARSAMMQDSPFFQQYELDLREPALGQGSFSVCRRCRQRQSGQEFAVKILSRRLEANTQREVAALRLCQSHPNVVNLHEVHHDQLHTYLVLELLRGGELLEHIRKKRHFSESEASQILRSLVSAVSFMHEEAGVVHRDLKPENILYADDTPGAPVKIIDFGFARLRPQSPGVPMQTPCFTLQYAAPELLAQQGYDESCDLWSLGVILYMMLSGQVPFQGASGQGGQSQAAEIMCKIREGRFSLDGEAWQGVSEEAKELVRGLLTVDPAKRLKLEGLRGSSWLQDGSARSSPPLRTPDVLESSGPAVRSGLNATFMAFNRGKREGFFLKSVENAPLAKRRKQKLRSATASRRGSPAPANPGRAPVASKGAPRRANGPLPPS
# Sequence of RAC-beta serine/threonine-protein kinase (Homo sapiens) (P31751 whole entry): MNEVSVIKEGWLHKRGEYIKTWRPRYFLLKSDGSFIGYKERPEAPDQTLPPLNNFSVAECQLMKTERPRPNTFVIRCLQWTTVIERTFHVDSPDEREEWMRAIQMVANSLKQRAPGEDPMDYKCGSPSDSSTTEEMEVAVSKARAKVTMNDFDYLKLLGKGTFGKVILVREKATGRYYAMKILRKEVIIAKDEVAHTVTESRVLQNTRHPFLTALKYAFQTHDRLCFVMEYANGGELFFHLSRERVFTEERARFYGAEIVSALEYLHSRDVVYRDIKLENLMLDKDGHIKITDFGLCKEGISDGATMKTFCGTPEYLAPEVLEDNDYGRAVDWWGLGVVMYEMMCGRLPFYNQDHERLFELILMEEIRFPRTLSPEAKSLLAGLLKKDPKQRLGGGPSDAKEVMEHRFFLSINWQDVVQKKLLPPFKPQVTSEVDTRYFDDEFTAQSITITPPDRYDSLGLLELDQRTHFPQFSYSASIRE
Structure (SMILES),inhibition [1] [%],inhibition [2] [%],inhibition [3] [%],inhibition [4] [%],inhibition [5] [%],inhibition [6] [%],inhibition [7] [%],inhibition [8] [%],inhibition [9] [%],inhibition [10] [%],inhibition [11] [%],inhibition [12] [%],inhibition [13] [%],inhibition [14] [%],inhibition [15] [%],inhibition [16] [%],inhibition [17] [%],inhibition [18] [%],inhibition [19] [%],inhibition [20] [%]
NS(=O)(=O)c1ccc(N/N=C2\C(=O)Nc3ccc(-c4cnco4)cc32)cc1,-3.71,-3.3,-3.63,-1.8,-3.1,-0.96,-0.25,2.71,8.59,7.29,0.37,8.38,0.26,6.65,-1.59,-0.36,0.74,3.26,0.79,6.58
O=C(Nc1ccc(Oc2ccc3[nH]c(NC(=O)c4ccccc4)nc3c2)cc1)Nc1cc(C(F)(F)F)ccc1F,-0.2,1.04,1.71,1.18,1.05,1.51,2.58,4.7,0.51,-2.78,-0.69,1,-0.31,-0.22,4.16,5.67,2.16,3.01,5.73,36.4
Fc1ccc(-c2ncn(CCCN3CCOCC3)c2-c2ccncc2)cc1,0.28,-0.27,0.74,0.26,-0.68,1.2,-3.25,-1.04,-1.98,3.1,1.19,1.33,0.96,2.08,0.01,-0.79,0.3,0.33,0.29,-0.43
CN(C)c1ccc2c(c1)/C(=C/Nc1ccc(S(N)(=O)=O)cc1)C(=O)N2,0.14,-0.46,0.75,1.06,2.06,1.85,3.15,5.15,0.97,8.73,0.22,4.01,1.12,2.85,3.06,4.05,1.96,3.55,0.19,3.09
CN1CCN(CCCNc2nc3ccc(Oc4ccc(NC(=O)Nc5cc(C(F)(F)F)ccc5F)cc4)cc3[nH]2)CC1,-3.71,-3.59,-3.19,-0.85,-3.05,-2.98,0.32,-5.54,1.12,-3.95,1.76,-0.74,2.45,2.84,1.13,-0.08,1.93,2.99,1.14,4.19
C/C(Nc1ccc(S(N)(=O)=O)cc1)=C1/C(=O)Nc2ccccc21,-0.64,-1.45,-3.63,-0.17,-2.53,-0.18,-0.76,9.44,-7.29,2.76,-0.23,0.16,0.47,3.4,0,8.47,1.38,17.7,-1.96,2.17
COc1ccc2ncn(-c3cc(O[C@H](C)c4ccccc4Cl)c(C(N)=O)s3)c2c1,-3.63,-2.95,-2.65,-2.8,-2.12,-1.2,-0.3,0.35,8.25,2.33,-0.38,1.13,0.7,3.24,2.21,1.33,3.9,2.99,0.38,2.8
COc1cccc(-n2cnc3c(N/N=C/c4ccncc4)ncnc32)c1,-4.15,-3.41,-3.57,-4.73,-4.17,-3.32,2.45,8.28,1.71,5.64,1.59,3.69,0.38,0.7,-0.31,1.02,2.44,3.95,-0.32,1.15
NC(=O)c1cc(-c2ccc(F)cc2)cc(-c2ccncc2)c1N,0.92,1.2,1.95,2.01,2.01,4.31,5.99,6.88,2.49,11.1,-1.04,-1.25,-1.54,-2.26,2.2,1.39,2.03,2.52,1.5,2.24
Fc1ccc(-c2ncn(C3CCNCC3)c2-c2ccnc(Oc3ccc(Oc4ccccc4)cc3)n2)cc1,1.23,1.87,1.23,1.51,2.28,4.62,3.64,6.73,10.9,3.4,5.81,7.37,-0.26,1.5,10.2,11.9,2.53,5.09,2.41,4.57
Fc1ccc(-c2ncn(C3CCNCC3)c2-c2ccnc(Oc3ccc4c(c3)OCO4)n2)cc1,2.04,1.04,0.93,2.21,0.23,3.88,0.51,2.27,9.41,2.9,-2.57,9.23,0.96,2.94,-2.64,-3.44,3.63,4.53,2.58,5.14
c1ccc(-c2n[nH]cc2-c2ccnc(-c3ccc(OCCN4CCOCC4)cc3)c2)nc1,-0.28,0.23,-0.23,-0.3,-0.26,0.6,-5.07,-7.11,1.66,-0.22,6.85,-2.76,7.67,5.68,3.06,1.22,3.23,3.34,2.04,1.17
C[C@@H](Oc1cc(-n2cnc3ccc(OC4CCN(C)CC4)cc32)sc1C(N)=O)c1ccccc1Cl,-2.97,-3.84,-4.17,-2.31,-2.91,-1.57,4.79,6.21,10.7,3.62,0.03,5.65,0.19,2.98,2.31,1.66,2.84,5.67,1.64,5.01
NS(=O)(=O)c1ccc(Nc2cc(-c3ccc(O)c(F)c3)n[nH]2)cc1,-3.05,-2.1,-3.37,-1.69,-3.06,-2.28,-2.35,-0.57,-9.14,-0.64,-0.79,0.17,0.18,0.15,-1.17,8.77,-0.21,8.93,-2.09,4.29
CN(c1ccc(NC(=O)Nc2c(Cl)cccc2Cl)cc1)c1ccnc(Nc2cccc(CS(C)(=O)=O)c2)n1,0.48,1.09,0.5,2.1,3.21,-0.15,3.24,3.8,3.79,1.55,1.56,2.97,0.43,0.92,2.92,4.25,2.24,4.1,-1.3,2.4
CCN(CC)Cc1ccc(Nc2nccc(-c3cnn4ncccc34)n2)cc1,-2.02,-1.93,-2.76,-2.22,-1.29,-1.26,2.33,1.08,10.6,3.71,2.38,4.32,0.71,4.53,0.66,2.51,2.43,7.32,1.81,7.85
COc1ccc2cc(-c3c(-c4ccncc4)nc(-c4ccc([S+](C)[O-])cc4C)n3C)ccc2c1 (stereo not given),-0.62,-0.09,-0.6,-0.29,0.09,1.08,2.06,-0.69,-2.36,-0.96,-1.8,1.91,0.22,1.15,-7.06,-6.22,-0.04,-0.04,0.21,0.05
COc1cccc(/C=N/Nc2ncnc3c2cnn3-c2cccc(OC)c2)c1,1.02,-0.26,2.42,1.51,2.66,3.67,5.6,4.38,9.5,5.51,1.64,-0.23,-0.8,0.84,2.19,-0.07,2.48,2.78,1.49,2.2
CCc1cccc(CC)c1/C=C/c1cncc(C(=O)NC)c1,0.7,0.8,2.06,1.3,2.25,1.32,-2.11,-0.96,1.2,-8.54,0.02,0.07,0.83,1.46,3.05,2.79,0.51,2.52,1.3,0.41
COc1cc2ncn(-c3cc(OCc4ccccc4C(F)(F)F)c(C(C)=O)s3)c2cc1OC,0.53,1.82,0.85,1.16,0.29,1.31,-0.96,0.01,4.7,1.62,-2.12,1.84,0.33,0.86,1.02,-0.03,1.45,3.01,0.79,0.12
COc1cc(Nc2ncc3c(C)nc(-c4cccc(C(F)(F)F)c4)n3n2)cc(OC)c1OC,0.55,0.77,1.62,1.52,1.12,1.21,1.33,4.77,3.66,6.59,-0.66,4.12,-1.16,-0.4,2.79,5.2,2.89,8.48,2.17,5.51
c1ccc(Oc2ccc(Nc3ncc(-c4ccccc4)o3)cc2)cc1,0.05,0.39,0.18,0.15,-0.09,1.21,2.54,0.81,2.37,2,-0.31,1.06,0.44,3.62,0.98,3.6,1.31,3.78,0.11,-0.31
N#Cc1ccc(Oc2nccc(-c3c(-c4ccc(F)cc4)ncn3C3CCNCC3)n2)cc1,-0.06,0.41,0.99,3.57,2.37,2.2,-0.24,2.68,8.83,5.35,-6.56,-3.04,-1.06,0.02,1.54,-0.96,3.03,1.76,1.84,2.31
C[C@@H](Oc1cc(-n2cnc3ccc(OCC4CCN(C)CC4)cc32)sc1C(N)=O)c1ccccc1Cl,0.75,0.38,1.73,2.79,0.98,3.81,4.28,9.48,10.8,9.71,3.98,9.1,1.18,1.35,4.97,7.75,3.23,7.58,2.88,6.79
